# Assay outcomes (PubChem BioAssay)
# An excerpt weighted towards active compounds, which were near 1.2% of everything screened.
# Tb PFK block: blocks T. brucei phosphofructokinase; T. brucei PFK, ADP-Glo luminescence; 330,000 compounds, 0.17% hits; Potency, µM (highest dose often 57.5 µM), without a hit: at the highest dose activity, negative = inhibition, usual class: inhibitors; AID 485367; O15648; active = well fitted inhibition curve with a large enough effect; inconclusive = small, poorly fitted or top-dose-only effect, or effect the other way;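 note: potency is the fitted concentration of half-maximal effect; 0% = uninhibited 1x PFK enzyme wells and -100% = no-enzyme wells; nearly all actives have a fitted effect of over 60% in size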
#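 1.25 nM PFK with 0.5 mM F6P and 0.1 mM ATP in 0.1 M TEA pH 8.0, 5 mM MgCl2, incubated 45 min at room temperature; ADP measured by ADP-Glo luminescence; compounds titrated up to 57 uM.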
# TSG101-PTAP inh: blocks PTAP/TSG101 interaction to inhibit HIV-1 budding; Potency, µM (highest dose often 115 µM), without a hit: top-dose activity change, negative = inhibition, most hits filed as inhibitors; Q99816; Fluorescence polarization, FITC-PTAP peptide / Tsg101 binding; 340,000 tested, under 10 active; active = well fitted inhibition curve with a large enough effect in the main read-out, with a control signal flat, not every such curve was filed as active; inconclusive = small, poorly fitted or top-dose-only effect, or effect the other way, or a change in a side signal; inactive = no such curve, though single readings can be large or run the other way; note: potency is the fitted concentration of half-maximal effect; % of control where 0% means no effect
# Target sequence (Q99816 whole entry, looked up): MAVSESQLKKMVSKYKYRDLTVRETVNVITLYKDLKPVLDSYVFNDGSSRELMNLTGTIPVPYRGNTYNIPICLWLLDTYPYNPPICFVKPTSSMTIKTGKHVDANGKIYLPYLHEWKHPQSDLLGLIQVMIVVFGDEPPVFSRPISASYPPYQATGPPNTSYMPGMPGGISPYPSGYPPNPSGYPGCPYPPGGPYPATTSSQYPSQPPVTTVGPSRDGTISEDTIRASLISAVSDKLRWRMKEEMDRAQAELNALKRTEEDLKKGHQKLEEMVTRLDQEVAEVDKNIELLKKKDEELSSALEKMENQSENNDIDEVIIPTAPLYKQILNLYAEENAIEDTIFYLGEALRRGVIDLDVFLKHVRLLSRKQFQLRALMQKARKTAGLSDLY
#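 Steps: Tsg101 binding domain dispensed (10 uM final), compounds pinned in DMSO, FITC-labeled PTAP-motif peptide added (50 nM final); after 20 min binding at room temperature, polarization measured.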
# KCNH2 WT inh: inhibitors of human wildtype KCNH2 potassium channel; Q12809; U2OS, BacMam KCNH2, thallium flux FluxOr; hits give low values; activity change, % at 1.84 µM; 340,000 compounds, 0.37% hits;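 active = maximum activity change below -70%; inconclusive = maximum activity change between -70% and -50%; inactive = maximum activity change above -50%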; note: % is set by controls: 0 for no effect and ±100 for the full control effect
#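 U2OS cells were transduced with wild-type KCNH2 virus (2.03 x 10^8 / mL) for 4 h at room temperature, then cultured overnight at 37 C. Thallium flux was read with FluxOr dye. Rate constants were normalized to DMSO controls.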
# KCNH2 3.1 inh: inhibitors of human KCNH2 3.1 potassium channel isoform | U2OS KCNH2 3.1, thallium flux FluxOr; hits give low values | activity change, % (tested at about 1.8 µM) | 340,000 compounds, 0.95% hits;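 active = maximum activity change below -70%; inconclusive = maximum activity change from -70% to -50%; inactive = maximum activity change above -50%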;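 note: thallium influx rate constant from kinetic fluorescence after stimulation buffer; % is set by controls: 0 for no effect and ±100 for the full control effect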
#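 U2OS cells transduced with KCNH2 3.1 mutant virus (1.77 x 10^8 /mL, 4 h), plated overnight at 37 C, loaded 45 min with FluxOr dye plus Red40 quencher. Thallium flux rate constant from kinetic reads after stimulation buffer, normalised to controls.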
# Numbers without * were called inactive; ? = inconclusive; nt = no result given.
SMILES,Tb PFK block,TSG101-PTAP inh,KCNH2 WT inh,KCNH2 3.1 inh
CC(C)N1CCN(Cc2cccc([N+](=O)[O-])c2)CC1,-10%,-2%,0,3
Cc1nc2ccccc2n1C1CCN(Cc2nnnn2CCc2ccccc2)CC1,-4%,0%,-23,-82*
c1ccc(CCn2nnnc2CN2CCC(n3nnc4ccccc43)CC2)cc1,1%,-1%,7,-17
O=C(NCC1=C(c2cccc3ccccc23)C[C@@H]2CC[C@H]1N2Cc1ccco1)c1ccc([N+](=O)[O-])cc1,nt,nt,-24,-93*
COC(=O)C1=C(c2ccc(C(C)=O)cc2)C[C@@H]2CC[C@H]1N2C(=O)N1CCCC1,-1%,1%,2,-90*
COC(=O)C1=C(c2ccc(OCc3ccccc3)cc2)C[C@@H]2CC[C@H]1N2C(=O)NCc1ccc2c(c1)OCO2,nt,nt,0,1
CSc1ccc(C(=O)C2CCCN(Cc3cc4ccccc4[nH]3)C2)cc1 (configuration not stated),-2%,0%,-18,-104*
CNC(=O)NC(O)C(Cl)(Cl)Cl (configuration not stated),-2%,-4%,-3,5
COc1ccc(OC(=O)N(C)C[C@@H]2OCc3cnnn3CCCC(=O)N([C@H](C)CO)C[C@@H]2C)cc1,nt,nt,-2,1
Cc1nc2cc(C(F)(F)F)ccc2n1C1CCN(Cc2nnnn2Cc2cccs2)CC1,-4%,-6%,-20,-75*
O=[N+]([O-])c1ccc(N(CCO)CCO)c2c1no[n+]2[O-],nt,nt,-34,-92*
COc1ccc(CN2C(=O)CC(=O)NC2=O)cc1,-8%,-4%,0,8
c1ccc(C(OCCN2CCN(c3ncccn3)CC2)c2ccccc2)cc1,nt,-2%,1,10
O=S1(=O)CC2(N3CCOCC3)CCCCC21 (configuration not stated),-4%,-2%,-15,-94*
CCOC(=O)C(=O)NC1CCSC1=O (configuration not stated),-3%,0%,5,10
O=P(Oc1ccc(-c2ccccc2)cc1)(N1CC1)N1CC1,nt,-1%,-4,-2
CC(=O)C1(c2ccccc2)CCN(C(=O)C2CCC(=O)N(CCc3cccc(F)c3)C2)CC1 (configuration not stated),0%,-2%,4,-28
C=CC(=O)OCCO,nt,2%,6,6
O=C(CN1CC=C(c2ccccc2)CC1)NC(=O)NCc1ccco1,-9%,-16%,-8,-90*
C[C@]12CC[C@@H](O)CC1=CC(=O)C1C2CC[C@]2(C)C(=O)CCC12 (some centres not stated),0%,-5%,23,-8
CCOC(=O)C1(c2ccccc2)CCN(CCC(C#N)(c2ccccc2)c2ccccc2)CC1,nt,-1%,-45,-88*
CCCC(C)C(=O)NC1CCSC1=O (configuration not stated),3%,-2%,-3,-83*
O=C(c1cc(-c2ccc(Cl)cc2)n(-c2ccc(Cl)cc2Cl)n1)N1CCOCC1,-11%,-5%,-49,-104*
Cc1ccc(-c2nc(N(C)C3CCN(C)CC3)c3ccccc3n2)cc1,-5%,-7%,-3,8
Clc1ccc(C(OCCN2CCCCC2)c2ccccc2)cc1 (configuration not stated),-5%,0%,-17,-102*
SMILES,Tb PFK block,TSG101-PTAP inh,KCNH2 WT inh,KCNH2 3.1 inh
CS(=O)(=O)c1ccc(C2=C(CNC(=O)c3ccncc3)[C@H]3CC[C@@H](C2)N3Cc2ccco2)cc1,nt,nt,-7,-19
CCOP(=S)(OCC)N1CC1,nt,0%,-5,7
O=C1NC(=S)N(c2ccc(F)cc2)C(=O)/C1=C/c1ccco1,6.7µM*,nt,nt,nt
CS(=O)(=O)c1ccc(C2=C(CNC(=O)c3ccc([N+](=O)[O-])cc3)[C@H]3CC[C@@H](C2)N3CCOc2ccccc2)cc1,nt,nt,-92*,-110*
N[C@H](CO)Cc1ccccc1,nt,-7%,4,1
CC(C)(CN)CC(=O)O,-10%,0%,-254*,8
C#C[C@]1(O)CC[C@H]2[C@@H]3CCC4=Cc5nc6nc7ccccc7n6cc5C[C@]4(C)[C@H]3CC[C@@]21C,-6%,?,?,-46
Cc1ccc(C(=O)N[C@@H](C)CN2C3=NC[C@H](Cc4ccccc4)N3C[C@H]2Cc2ccc(O)cc2)cc1Br,-9%,5%,-85*,-12
COC(=O)C1=C(c2ccc(C(C)=O)cc2)C[C@@H]2CC[C@H]1N2C(=O)NCc1ccc(F)cc1,1%,0%,14,2
OC(c1cccc(Cl)c1)(c1cccc(Cl)c1)C1CN2CCC1CC2 (configuration not stated),0%,-6%,?,-86*
CN1CC=C2C(C#N)=C(N)C(C#N)(C#N)C(c3ccncc3)C2C1 (configuration not stated),-4%,?,18,4
O=c1c2ccccc2nc(-c2ccccc2)n1-c1ccccc1O,0%,1%,-3,9
Cc1ccc2c(c1)N(C(=O)CCC(=O)N1CCC3(CC1)OCCO3)CCO2,0%,-2%,-6,-3
COC(=O)C(O)(c1ccc(N=Cc2ccccc2O)c(C)c1)C(F)(F)F (configuration not stated),4%,0%,-113*,5
O=NN(CCCl)C(=O)NCCCl,?,0%,-4,20
COP(=O)(OC)C(NC(C)=O)C(Cl)(Cl)Cl (configuration not stated),0%,-6%,-5,-16
O=C1NC(=O)N(Cc2ccco2)C(=O)/C1=C/C=C/c1ccco1,30µM*,-3%,-1,25
COc1ccc(NP(=O)(Oc2ccc(Cl)cc2)Oc2ccc(Cl)cc2)cc1OC,12%,0%,-30,-113*
CN1CCN(c2ccc([N+](=O)[O-])c(Sc3nncn3C)c2)CC1,-10%,-3%,3,-123*
COC(=O)C1=C(c2ccc(F)cc2OCc2ccccc2)C[C@@H]2CC[C@H]1N2C(=O)NCc1ccc([N+](=O)[O-])cc1,0%,-6%,-20,-88*
Cc1cccc(NP(=O)(Oc2ccccc2)Oc2ccccc2)c1C,0%,0%,-242*,-7
CCN1/C(=C/C=C/C2=[N+](CC)c3ccccc3C2(C)C)C(C)(C)c2ccccc21,nt,nt,-131*,-77*
Cc1ccc(N2C(=O)NC(=O)/C(=C\c3cc(C)n(-c4cc(C(=O)O)cc(C(=O)O)c4)c3C)C2=O)cc1,-8%,-1%,-97*,-4
CN1CCN(c2ccc([N+](=O)[O-])c3no[n+]([O-])c23)CC1,-4%,?,-2,-1
COC(=O)C1=C(c2ccc(OCc3ccccc3)cc2)C[C@@H]2CC[C@H]1N2C(=O)NCc1cccc(OC)c1,-3%,-2%,2,-4
COC1C(O)C(C)OC(OC2CCC3(C)C(CCC4C3C(O)CC3(C)C(C5=CC(=O)OC5)CCC43O)C2)C1O (configuration not stated),nt,1%,3,-1
CCOC(=O)C1(CCOc2ccccc2)CCN(C2Cc3ccccc3C2)CC1,2%,0%,-11,-121*
CCOc1ccccc1OCC(=O)Nc1ccc(Cl)cc1C(=O)c1ccccc1,-2%,1%,12,-23
